# Source: PubChem BioAssay
# Artemis endo inh = Artemis endonuclease inhibitors, primary screen, biochemical, fluorescence intensity, FAM/BHQ-1 hairpin substrate | hit rate 0.78% among 30,000 | AID 686954, 2013 | recombinant Artemis, quenched FAM hairpin cleavage fluorescence | inhibition, % at 10 µM;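 active means at 10 µM dose, at least 30% inhibition, measured as corrected fluorescence normalized to stimulator and neutral control wells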
# Target sequence (Q96SD1 whole entry, looked up): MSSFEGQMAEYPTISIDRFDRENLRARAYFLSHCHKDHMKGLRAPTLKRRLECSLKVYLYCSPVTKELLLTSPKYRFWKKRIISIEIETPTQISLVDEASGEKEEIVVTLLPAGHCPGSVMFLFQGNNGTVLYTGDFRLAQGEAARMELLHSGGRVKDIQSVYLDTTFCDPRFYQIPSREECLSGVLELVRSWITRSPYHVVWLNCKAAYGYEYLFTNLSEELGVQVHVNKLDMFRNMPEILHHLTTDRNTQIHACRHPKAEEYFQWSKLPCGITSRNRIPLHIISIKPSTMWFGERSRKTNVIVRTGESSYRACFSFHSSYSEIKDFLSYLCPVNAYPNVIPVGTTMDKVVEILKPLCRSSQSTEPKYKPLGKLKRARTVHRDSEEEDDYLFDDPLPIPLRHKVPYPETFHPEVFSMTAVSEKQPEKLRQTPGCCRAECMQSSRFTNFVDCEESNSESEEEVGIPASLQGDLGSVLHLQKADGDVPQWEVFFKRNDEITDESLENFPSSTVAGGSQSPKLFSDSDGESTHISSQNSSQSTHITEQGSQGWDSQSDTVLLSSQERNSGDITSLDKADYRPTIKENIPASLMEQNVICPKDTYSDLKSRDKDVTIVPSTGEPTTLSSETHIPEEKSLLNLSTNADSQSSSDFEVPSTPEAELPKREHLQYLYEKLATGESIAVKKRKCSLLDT
# * hit, by the source's call. This excerpt belongs to a sample that is enriched for hits.
SMILES,Artemis endo inh
O=C(CSc1nnc(-c2ccc(OC(F)F)cc2)o1)NCc1cccs1,6.5
COC(=O)c1ccc(CSc2nnc(Nc3ccc(C)cc3)s2)o1,-0.6
CCN1CCn2c3c(c4cc(Br)ccc42)CCCC31 (stereo not drawn),-9.7
Cc1ccc(NC(=O)CC2SC(=O)N(c3ccccc3)C2=O)cc1 (stereo not drawn),-4.3
O=C(NCc1ccc2c(c1)OCO2)c1ccc(N2C(=O)C3CCCCC3C2=O)cc1 (stereo not drawn),1.6
C=C(C)c1cccc(C(C)(C)NC(=O)N(Cc2ccccc2)Cc2ccco2)c1,-6.1
O=C(c1ccccc1-c1nc2ccccc2[nH]1)N1CCCCC1,0.4
CC(=O)/C(=C/N(C)C)Sc1ccc(C)cc1,-4.7
CC(C)N(CCNC(=O)C1CCC(=O)N1Cc1ccc(F)cc1)Cc1ccccc1 (stereo not drawn),-4.1
O=S(=O)(c1ccc2nc(-c3ccco3)c(-c3ccco3)nc2c1)N1CCOCC1,27.6
FC(F)(F)c1nc2ccccc2nc1N/N=C/c1c(Cl)cccc1Cl,4.7
CCSC1=N/C(=C\c2ccc(-c3ccccc3[N+](=O)[O-])o2)C(=O)S1,34.0*
O=[N+]([O-])c1cccc(-c2ccc(/C=N/NC(=S)Nc3ccccc3)o2)c1,16.2
Cc1ccc(Nc2cc(C)nn2-c2nc(C)cc(=O)[nH]2)cc1,34.5*
CC1(c2ccc(Cl)c(Cl)c2)NC(=S)N2C1NC(=S)N2c1ccccc1 (stereo not drawn),1.9
C#CCOc1nc(OCC#C)nc(OCC#C)n1,1.2
Cc1cc(NS(=O)(=O)c2ccc(NC(=O)c3ccco3)cc2)no1,6.8
CC(=O)NCCOc1c(C)cc(S(N)(=O)=O)cc1C,-4.3
CSC1=N/C(=C\c2ccc(C)cc2)C(=O)S1,-1.0
CCN(CC)C(=O)C(Cc1ccccc1)N1C(=O)c2ccccc2C1=O (stereo not drawn),-4.9
O=C(c1ccc2c3c(cccc13)C(=O)N(O)C2=O)N1CCCCC1,47.4*
O=C(Nc1ccccc1F)c1ccc(-n2cncn2)nc1,-5.9
C=CCSC1=N/C(=C\c2ccc(C)o2)C(=O)S1,1.8
O=C(O)C(=O)/C(=C\c1cccc2ccccc12)c1ccc2ccccc2n1,30.5*
CC(=O)N(Cc1ccc(F)cc1)C1=C(NCc2ccccc2)C(=O)c2ccccc2C1=O,39.3*
SMILES,Artemis endo inh
N#CC1=C(N)Oc2n[nH]c(-c3cccs3)c2C1c1ccoc1 (stereo not drawn),38.6*
COc1ccccc1C(=O)Nc1ccc(N2CCN(Cc3ccccc3)CC2)cc1,2.8
COc1ccc(NC(=O)CSc2nc3ccccc3c(=O)n2CCCN2CCCCC2)c(OC)c1,-3.0
N=c1c(C(=O)NCc2ccccc2)cc2c(=O)n3ccccc3nc2n1Cc1ccco1,30.6*
Cn1c(NCc2ccccc2)cc(=O)n(C)c1=O,-8.2
Cn1cccc1C(=O)C(=O)Nc1ccccc1,2.1
O=C(COc1ccccc1)NNc1c2ccccc2nc2ccccc12,11.9
O=c1cc(-c2ccccc2)nc2nc(-c3ccco3)[nH]n12,35.5*
COc1ccc2[nH]c3c(NCCN(C(C)C)C(C)C)ncnc3c2c1,-9.2
Cc1ccc(NC(=O)Cc2ncc(C(F)(F)F)cc2Cl)cc1Cl,-3.5
COc1ccccc1C(=O)Nc1sc2c(c1C(=O)NCc1ccco1)CCCC2,20.3
CC(C)C(=O)Nc1ccc(N2CCCC2)cc1,8.4
N=c1c2c(-c3ccccc3)c(-c3ccccc3)n(Cc3ccco3)c2ncn1Cc1ccccc1,8.8
Cc1cccc(C(=O)N2CCN(c3ccc(C(F)(F)F)cn3)CC2)c1C,0.4
Cc1ccc(NC(NC(=O)c2cccs2)C(Cl)(Cl)Cl)cc1 (stereo not drawn),7.3
O=C(Cn1c(NCCO)nc2ccccc21)NCCc1ccc(F)cc1,-5.9
O=C1[C@@H]2C(c3ccccc3Cl)=NO[C@@H]2C(=O)N1Cc1ccccc1,1.3
COC(=O)C1=C(N)Oc2cc(C)n(Cc3cccnc3)c(=O)c2C1c1cccc(OC)c1OC (stereo not drawn),-7.0
O=c1c(Cc2ccc(F)cc2)c(O)ccn1Cc1cccc(Cl)c1,-7.9
CCCC(C)NC(=O)c1cc(Cl)ccc1OC (stereo not drawn),-0.6
Cc1ccc2nc(N/N=C\c3ccc([N+](=O)[O-])o3)nc(-c3ccccc3)c2c1,39.2*
Cc1cccc(OCC(=O)N(C)CCc2ccccn2)c1,-1.5
COc1ccc(OC)c(NC(=O)c2ccccc2NS(=O)(=O)c2cccc3cccnc23)c1,-1.2
Cc1occc1C(=O)NNC(=S)Nc1cccc([N+](=O)[O-])c1,-0.8
CCn1cc(C(=O)NCc2ccc3c(c2)OCO3)c(=O)c2cc(F)c(N3CCN(C(=O)c4ccco4)CC3)cc21,17.2
SMILES,Artemis endo inh
COc1cccc(C2CC(c3ccc(Cl)cc3Cl)Nc3nc(N)nn32)c1 (stereo not drawn),0.5
C=CCn1c(SCc2c(C(=O)OC)sc(N)c2C(=O)OC)nnc1-c1ccc(Br)cc1,5.2
S=c1[nH]nc(-c2ccccc2)o1,2.1
CCOC(=O)c1ccc(NC(=O)CNS(=O)(=O)c2ccccc2)cc1,-0.4
CCOC(=O)c1ccc(NC(=O)CCOc2ccccc2)cc1,2.3
Cc1cccc(C)c1NC(=O)CN1C(=O)S/C(=C\c2cccn2-c2cccc(C(=O)O)c2)C1=O,22.0
O=C(O)CCC(=O)Nc1nc(-c2ccccc2)cs1,1.8
CC(C)Cn1c(=O)c2c(nc3n2CCCN3CCc2ccccc2)n(C)c1=O,7.4
COc1cc(NCCCC(C)N)c2ncccc2c1 (stereo not drawn),55.3*
CCOC(=O)c1c(NC(=O)CSc2nnc(Cc3ccccc3)o2)sc(C)c1C,11.1
O=C(NCc1ccco1)c1cc(-c2ccccc2)nc2ccccc12,-1.6
O=C(NNc1c2ccccc2nc2ccccc12)c1ccc(O)cc1O,38.1*
CSc1nc2ccc(NS(=O)(=O)c3ccc4c(c3)OCCO4)cc2s1,33.7*
COc1ccc(C2CC2/C(=N/OC(=O)c2cccs2)c2ccccc2)cc1 (stereo not drawn),3.0
CCNC(=O)CN1c2cccc3cccc(c23)S1(=O)=O,8.2
O=C(NCc1ccco1)Nc1ccc2nsnc2c1,9.2
CC(=O)N(CCCCN1C(=O)c2ccccc2C1=O)c1ccc(C)cc1,5.1
O=[N+]([O-])c1ccc(/C=N/Nc2nc(-c3ccccc3)c3cc(Br)ccc3n2)o1,57.5*
Cc1ccc2c(c1)c1c3n2CCN(C(=O)CN2CCN(C)CC2)C3CCC1 (stereo not drawn),7.6
O=C([C@H](Cc1ccccc1)NS(=O)(=O)c1ccc(Cl)cc1)N1CC[C@@]2(O)CCCC[C@H]2C1,-3.5
CCCCCCn1c(N2CCN(c3cccc(Cl)c3)CC2)nc2c1c(=O)[nH]c(=O)n2C,34.6*
COc1ccccc1N(CC(=O)NCC1CCCO1)C(=O)CCC(=O)Nc1nccs1 (stereo not drawn),-0.1
COC(=O)Oc1ccc(/C=N/NC(=O)CSCc2ccccc2Br)cc1OC,-2.0
CC1(C)Cc2noc(N)c2C(C)(C)N1OC(=O)c1ccco1,-3.0
COC(=O)c1cn(CC(=O)NC2CCCCCC2)c2ccccc12,-7.2
SMILES,Artemis endo inh
Cc1cc(C)cc(N2C(=O)C3C4C=CC(C4)C3C2=O)c1 (stereo not drawn),2.5
Cc1oc2c(c1C(=O)c1ccccc1)C(=O)C(=O)c1ccccc1-2,59.3*
Cc1ccc(-c2c(C#N)c(N)nc3c2CCCC3)s1,-0.2
O=C1C(C=Nc2ccccc2)=C(O)c2ccccc21,3.9
COc1ccc(C2CC(c3ccccc3)n3nc(NC(=O)c4cccs4)nc3N2)cc1 (stereo not drawn),58.6*
Cc1ccc(S(=O)(=O)N2CCSC2c2ccco2)cc1 (stereo not drawn),1.9
